Hit rate of the full screen: of about 39,000 compounds, about 3,300 (8.5%) were called active. For the sample, actives were picked, then their nearest neighbours and some compounds at random.
The molecules below were run on HepG2 (assay: cytotoxicity call (relative viability < 0.9)). Settings: 10 µM.

SMILES | cytotoxicity call
C[C@H]1CCCCO[C@@H](CN(C)CC2CCCCC2)[C@@H](C)CN([C@@H](C)CO)C(=O)c2cc(NS(=O)(=O)c3ccc(F)cc3)ccc2O1 | inactive
C[C@H](CO)N1C[C@H](C)[C@H](CN(C)S(=O)(=O)c2ccccc2)Oc2c(NS(=O)(=O)c3cccs3)cccc2C1=O | inactive
COc1cc(N2CCC(N)CC2)ccc1Nc1ncc(Cl)c(-c2c[nH]c3ccccc23)n1 | active
Cc1noc(C)c1NC(=O)Nc1cccc2c1O[C@H](CN(C)C(=O)NC(C)C)[C@H](C)CN([C@@H](C)CO)C2=O | inactive
C[C@@H]1CN([C@@H](C)CO)C(=O)Cc2cc(NC(=O)CCC(F)(F)F)ccc2O[C@@H]1CN(C)Cc1ccc(Oc2ccccc2)cc1 | active
C[C@H]1CN([C@@H](C)CO)C(=O)c2cccc(NC(=O)Nc3cccc4ccccc34)c2O[C@@H]1CN(C)S(=O)(=O)c1ccc(Cl)cc1 | inactive
C[C@H]1CN([C@@H](C)CO)C(=O)c2cccc(NC(=O)c3nc4ccccc4s3)c2O[C@@H]1CN(C)Cc1ccc(Oc2ccccc2)cc1 | inactive
C[C@H](CO)N1C[C@H](C)[C@@H](CN(C)Cc2ccccc2)OCCCC[C@H](C)Oc2ccc(NC(=O)Nc3ccc(F)cc3)cc2C1=O | active
Cc1cc(=O)n2ncnc2n1CC(=O)NN | inactive
C[C@@H]1CCCCO[C@H](CN(C)Cc2ccc(C(=O)O)cc2)[C@@H](C)CN([C@@H](C)CO)C(=O)c2cc(NC(=O)Cc3ccccc3)ccc2O1 | inactive
C[C@H]1CN([C@@H](C)CO)C(=O)c2cccc(NC(=O)c3ccc(-c4nccs4)cc3)c2O[C@@H]1CN(C)C(=O)Nc1cccc2ccccc12 | inactive
Cc1noc(C)c1S(=O)(=O)Nc1cccc2c1O[C@H](CN(C)C(=O)NC1CCCCC1)[C@H](C)CN([C@@H](C)CO)C2=O | inactive
O=C(C[C@@H]1C[C@H]2c3cc(NC(=O)NC4CCCC4)ccc3O[C@H]2[C@H](CO)O1)NCc1ccc(-c2ccccc2)cc1 | active
CCCCC[C@@H](C[C@@H](CC(=O)O)O[C@H]1O[C@@H](CO)[C@@H](O[C@H]2O[C@@H](CO)[C@@H](O)[C@@H](O)[C@@H]2O)[C@@H](O)[C@@H]1O)OC(=O)C[C@H](O)C[C@H](CCCCC)O[C@H]1O[C@@H](CO)[C@@H](O)[C@@H](O)[C@@H]1O | inactive
COc1ccc(NC(=O)Nc2cccc3c2O[C@@H](CN(C)Cc2ccc(Oc4ccccc4)cc2)[C@@H](C)CN([C@H](C)CO)C3=O)cc1 | active
CCOC(=O)N(C)C[C@H]1OCc2cn(nn2)CCCC(=O)N([C@@H](C)CO)C[C@H]1C | inactive
COc1ccccc1OC[C@@H](O)CO | inactive
C[C@H](O)C#Cc1ccc2c(c1)O[C@@H](CN(C)C(=O)C1CCCCC1)[C@H](C)CN([C@H](C)CO)S2(=O)=O | inactive
C[C@H]1CN([C@@H](C)CO)C(=O)c2cc(NS(=O)(=O)c3cn(C)cn3)ccc2O[C@H]1CN(C)CC1CC1 | inactive
C[C@H]1CC=CC[C@H](c2ccc3c(c2)OCO3)NC(=O)[C@@H](Cc2ccccc2)N(C)C(=O)c2ccccc2O1 | inactive
C[C@@H]1CN([C@H](C)CO)C(=O)c2cc(NS(=O)(=O)c3ccc(Cl)cc3)ccc2O[C@@H](C)CCCCO[C@@H]1CN(C)S(=O)(=O)c1cccs1 | inactive
CS(=O)(=O)Nc1ccc2c(c1)[C@H]1C[C@@H](CC(=O)NCC3CC3)O[C@@H](CO)[C@H]1O2 | inactive

SMILES | cytotoxicity call
C[C@@H]1CN([C@@H](C)CO)C(=O)c2cc(NC(=O)CCCN(C)C)ccc2O[C@H]1CN(C)Cc1ccncc1 | inactive
C[C@@H]1CCCCO[C@@H](CN(C)Cc2ccc(C(F)(F)F)cc2)[C@H](C)CN([C@H](C)CO)C(=O)c2cc(NC(=O)C3CCCCC3)ccc2O1 | inactive
CN(C)CC(=O)Nc1ccc2c(c1)C(=O)N(C)[C@H]1CC[C@H](CC(=O)Nc3cccc(Cl)c3)O[C@@H]1CO2 | inactive
Cc1noc(C)c1NC(=O)Nc1cccc2c1O[C@@H](CN(C)Cc1ccc(C(=O)Nc3ccccc3N)cc1)[C@H](C)CN([C@@H](C)CO)C2=O | inactive
C[C@H](CO)N1C[C@H](C)[C@H](CN(C)Cc2ccc(-c3ccccc3)cc2)Oc2ccc(NC(=O)c3ccncc3)cc2CC1=O | inactive
CC(C)c1cccc(NC(=O)C[C@H]2CC[C@H]3[C@@H](COc4ccc(NC(=O)c5ccc(C#N)cc5)cc4C(=O)N3C)O2)c1 | inactive
CCCCOc1ccc(OCCCN2CCOCC2)cc1.Cl | inactive
C[C@H](CO)N1C[C@H](C)[C@@H](CN(C)C(=O)Cc2ccccn2)Oc2ncc(C#CC3CCCCC3)cc2C1=O | inactive
C[C@@H]1CN([C@@H](C)CO)S(=O)(=O)c2ccc(C#CC(C)(C)O)cc2O[C@@H]1CN(C)C(=O)C1CCCCC1 | inactive
C[C@@H]1CN([C@H](C)CO)C(=O)c2cccc(NC(=O)c3ccc(-c4nccs4)cc3)c2O[C@H]1CN(C)CC1CCCCC1 | active
C[C@@H]1CN([C@H](C)CO)C(=O)Cc2cc(NC(=O)Cn3cnnn3)ccc2O[C@H]1CN(C)Cc1ccc(Oc2ccccc2)cc1 | inactive
C[C@H]1CCCCO[C@@H](CN(C)Cc2ccncc2)[C@@H](C)CN([C@@H](C)CO)C(=O)c2cc(NC(=O)CCC(F)(F)F)ccc2O1 | inactive
Cc1noc(C)c1NC(=O)N[C@H]1C=C[C@H](CC(=O)N2CCN(C)CC2)O[C@H]1CO | inactive
CN(C)c1cc(NC(=O)CNC(C)(C)C)c(O)c2c1C[C@H]1C[C@H]3[C@H](N(C)C)C(=O)C(C(N)=O)=C(O)[C@@]3(O)C(=O)[C@H]1C2=O | inactive
C[C@@H]1CN([C@H](C)CO)C(=O)Cc2cc(NC(=O)Nc3ccc(C(F)(F)F)cc3)ccc2O[C@@H]1CN(C)Cc1ccc(Oc2ccccc2)cc1 | active
C[C@@H]1CCCCO[C@H](CN(C)C(=O)Cc2ccccc2)[C@@H](C)CN([C@H](C)CO)C(=O)c2cc(NS(=O)(=O)c3ccc(Cl)cc3)ccc2O1 | inactive
N[C@@H](C(=O)O)c1ccc(C(=O)O)c(O)c1 | inactive
C[C@H](CO)N1C[C@H](C)[C@H](CN(C)C(=O)Nc2cccc3ccccc23)Oc2ccc(NC(=O)Nc3ccc(C(F)(F)F)cc3)cc2C1=O | inactive
CN(C)CCCNC(=O)C[C@@H]1CC[C@H]2[C@@H](COc3ccc(NS(C)(=O)=O)cc3C(=O)N2C)O1 | inactive
CN1C(=O)c2cc(NC(=O)Cc3cccs3)ccc2OC[C@H]2O[C@@H](CC(=O)NCCc3ccncc3)CC[C@H]21 | inactive
C[C@@H]1CN([C@H](C)CO)C(=O)c2cc(NC(=O)c3ccccc3)ccc2O[C@@H](C)CCCCO[C@@H]1CN(C)C(=O)Nc1cccc2ccccc12 | inactive
C[C@@H]1CN([C@@H](C)CO)C(=O)c2cc(NC(=O)Nc3ccc(C(F)(F)F)cc3)ccc2O[C@H]1CN(C)Cc1ccc(C(=O)Nc2ccccc2N)cc1 | active

SMILES | cytotoxicity call
C[C@H](CO)N1C[C@H](C)[C@@H](CN(C)Cc2ccc3c(c2)OCO3)Oc2ccc(NC(=O)CCN3CCOCC3)cc2CC1=O | inactive
C[C@@H]1CN([C@@H](C)CO)C(=O)Cc2cc(NC(=O)CCC(F)(F)F)ccc2O[C@@H]1CN(C)S(=O)(=O)c1ccccc1 | active
CNC(=O)c1ccc(CO)cc1 | inactive
CN(C)CCN(Cc1ccc(Cl)cc1)c1ccccn1.Cl | inactive
C[C@@H]1CCCCO[C@H](CN(C)Cc2ccc(Cl)c(Cl)c2)[C@@H](C)CN([C@H](C)CO)C(=O)c2cc(NC(=O)Nc3ccc(F)cc3)ccc2O1 | active
Cc1noc(C)c1S(=O)(=O)N(C)C[C@@H]1OCCCC[C@H](C)Oc2ccc(NC(=O)Nc3cccc4ccccc34)cc2C(=O)N([C@H](C)CO)C[C@@H]1C | inactive
CO[C@@H]1CN(C)C(=O)c2cc(NC(=O)C3CC3)ccc2OC[C@@H](C)N(C(=O)Cc2ccccn2)C[C@H]1C | inactive
COCCCNC(=O)[C@@]1(Cc2ccccc2I)c2ccccc2C(=O)N(C2CCCCC2)[C@H]1c1ccc(CO)cc1 | active
O=C(C[C@@H]1CC[C@@H](NC(=O)CN2CCOCC2)[C@H](CO)O1)NCCc1ccncc1 | inactive
COc1ccc(CN(C)C[C@@H]2Oc3ccc(NC(=O)Cn4cnnn4)cc3CC(=O)N([C@H](C)CO)C[C@H]2C)cc1 | inactive
C[C@@H]1CN([C@H](C)CO)C(=O)c2cc(NC(=O)NC3CCCCC3)ccc2O[C@@H](C)CCCCO[C@@H]1CN(C)C(=O)Nc1ccc(F)cc1 | inactive
CCOc1nc2cccc(C(=O)O[C@@H](C)OC(=O)OC3CCCCC3)c2n1Cc1ccc(-c2ccccc2-c2nn[nH]n2)cc1 | inactive
C[C@H]1CN([C@@H](C)CO)C(=O)c2cc(NC(=O)Nc3ccccc3)ccc2O[C@@H]1CN(C)Cc1ccc(Oc2ccccc2)cc1 | active
C[C@H]1CN([C@@H](C)CO)C(=O)Cc2cc(NC(=O)Nc3cccc4ccccc34)ccc2O[C@H]1CN(C)CC1CCCCC1 | active
C[C@@H]1CN([C@H](C)CO)C(=O)c2cc(C#CC3(O)CCCC3)cnc2O[C@H]1CN(C)C(=O)Cc1cccnc1 | inactive
C[C@H]1CN([C@@H](C)CO)C(=O)c2cc(NC(=O)C3CCCCC3)ccc2O[C@@H]1CN(C)Cc1ccc(Oc2ccccc2)cc1 | inactive
COc1ccc(NC(=O)Nc2ccc3c(c2)C(=O)N([C@@H](C)CO)C[C@@H](C)[C@@H](CN(C)Cc2ccc(Cl)c(Cl)c2)OCCCC[C@H](C)O3)cc1 | inactive
C[C@H](CO)N1C[C@H](C)[C@@H](CN(C)Cc2ccc(C(F)(F)F)cc2)OCCCC[C@H](C)Oc2ccc(NC(=O)Nc3ccc(C(F)(F)F)cc3)cc2C1=O | inactive
Cc1ccc(S(=O)(=O)Nc2cccc3c2O[C@H](CN(C)Cc2ccc(Oc4ccccc4)cc2)[C@@H](C)CN([C@H](C)CO)C3=O)cc1 | inactive
C[C@@H]1CN([C@H](C)CO)C(=O)c2cc(NS(=O)(=O)c3ccc(Cl)cc3)ccc2O[C@@H](C)CCCCO[C@H]1CN(C)S(=O)(=O)c1cccs1 | inactive
C[C@@H]1CCCCO[C@@H](CN(C)S(=O)(=O)c2ccccc2)[C@H](C)CN([C@@H](C)CO)C(=O)c2cc(NC(=O)C3CCCCC3)ccc2O1 | inactive

— the antibiotic and cytotoxicity screens of Wong et al. (2023)
